Laboratory results: PubChem BioAssay (NCI)
Compounds without any hit were thinned out: in the full panel of roughly 79,000, 15% have a hit. Calls of active or inactive are those of the source. Rule as the data show it: active = growth inhibition above about 70%; inactive = the rest.

Assays:
[1] = NCI Yeast Anticancer Drug Screen. Data for the rad50 strain (AID 155);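 also: 0% = growth of vehicle-only cultures of the same strain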; details: S. cerevisiae rad50 strain growth inhibition, stronger effect = higher value
Procedure, shortened: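 Growth of the mutant yeast was measured after compound exposure and referenced to vehicle-treated cultures.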

[2] = NCI Yeast Anticancer Drug Screen. Data for the mec2-1 strain (AID 157); details: S. cerevisiae mec2-1 strain, stronger effect = higher value
Procedure, shortened: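 Compounds were applied to mec2-1 yeast cells. Their growth was then compared with that of vehicle-treated cultures to give growth inhibition.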

[3] = NCI Yeast Anticancer Drug Screen. Data for the sgs1 mgt1 strain (AID 161);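 also: 0% = growth of cultures given vehicle only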; details: S. cerevisiae sgs1 mgt1 strain, stronger effect = higher value
Procedure, shortened: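 Yeast cells carrying a defined DNA-repair defect were exposed to test compounds. Growth inhibition was measured relative to vehicle-treated controls.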

[4] = NCI Yeast Anticancer Drug Screen. Data for the cln2 rad14 strain (AID 165);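 also: 0% = growth equal to vehicle treated cultures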; details: S. cerevisiae cln2 rad14 strain, stronger effect = higher value
Procedure, shortened: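 Strain: cln2 rad14 yeast, altered in cell cycle control and DNA damage repair. Read-out: growth inhibition vs vehicle.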

[5] = NCI Yeast Anticancer Drug Screen. Data for the bub3 strain (AID 167); details: S. cerevisiae bub3 mutant strain, stronger effect = higher value
Procedure, shortened: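 Whole-cell yeast assay. The mutant strain was incubated with compounds, and growth inhibition was determined by comparison with vehicle-treated cells.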

[6] = NCI Yeast Anticancer Drug Screen. Data for the mlh1 rad18 strain (AID 175); details: S. cerevisiae mlh1 rad18 strain growth inhibition, stronger effect = higher value
Procedure, shortened: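 A repair-deficient yeast strain is exposed to test compound, and growth is scored relative to vehicle-treated controls.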

[7] = at 5.0 µM (retest, dose inferred, filed as 0.5)
[8] = at 50.0 µM (retest, dose inferred, filed as 5.0)

Measured: growth inhibition

O=C(CC(=O)C(F)(F)F)c1ccc(-c2ccccc2)cc1
inactive: [1]; [7] 27% | [2]; [7] 45% | [3]; [7] 39% | [4]; [7] 14% | [5]; [7] 36% | [6]; [7] 45%
active: [1]; [8] 99% | [1]; at 50.0 µM 97% | [2]; [8] 99% | [2]; at 50.0 µM 98.2% | [3]; [8] 99% | [3]; at 50.0 µM 98% | [4]; [8] 98% | [4]; at 50.0 µM 97.8% | [5]; [8] 99% | [5]; at 50.0 µM 97.2% | [6]; [8] 99% | [6]; at 50.0 µM 98.7%

CCCCCCCCCCCCOCC[N+](CCO)(CCO)Cc1ccccc1
active: [1]; [7] 99% | [1]; [8] 99% | [1]; at 50.0 µM 99.3% | [2]; [7] 100% | [2]; [8] 99% | [2]; at 50.0 µM 99.5% | [3]; [7] 99% | [3]; [8] 99% | [3]; at 50.0 µM 99.2% | [4]; [7] 97% | [4]; [8] 99% | [4]; at 50.0 µM 98.4% | [5]; [7] 97% | [5]; [8] 99% | [5]; at 50.0 µM 99% | [6]; [7] 98% | [6]; [8] 99% | [6]; at 50.0 µM 99.3%

Cc1nc(-c2ccc(N=Cc3ccc(N(CCOS(C)(=O)=O)CCOS(C)(=O)=O)cc3Cl)cc2)c(C)s1
inactive: [1]; [7] 1% | [1]; [8] 33% | [1]; at 50.0 µM 40.1% | [2]; [7] -68% | [2]; [8] -1% | [2]; at 50.0 µM 13.1% | [3]; [7] 2% | [3]; [8] 17% | [3]; at 50.0 µM 55.3% | [4]; [7] 6% | [4]; [8] -4% | [4]; at 50.0 µM -9.2% | [5]; [7] 0% | [5]; [8] -1% | [5]; at 50.0 µM -8.8% | [6]; [7] 4% | [6]; [8] 37%
active: [6]; at 50.0 µM 73%

CC(C)COC(=O)c1ccc(N=Cc2ccc(C=Nc3ccc(C(=O)OCC(C)C)cc3)cc2)cc1
inactive: [1]; [7] 25% | [1]; [8] 25% | [1]; at 50.0 µM 31.6% | [2]; [7] 16% | [2]; [8] 16% | [2]; at 50.0 µM -34.1% | [3]; [7] 14% | [3]; [8] 14% | [3]; at 50.0 µM -10.2% | [4]; [7] 7% | [4]; [8] 7% | [4]; at 50.0 µM 1.75% | [5]; [7] 9% | [5]; [8] 9% | [5]; at 50.0 µM -20.8% | [6]; [7] -1% | [6]; [8] -1% | [6]; at 50.0 µM -12.3%

COC1=CC(=O)C(O)=C/C1=C\C=C\c1ccccc1
active: [1]; [8] 97% | [1]; at 50.0 µM 95% | [2]; [8] 99% | [2]; at 50.0 µM 97% | [3]; [7] 84% | [3]; [8] 99% | [3]; at 50.0 µM 97% | [4]; [8] 99% | [4]; at 50.0 µM 95.3% | [5]; [8] 98% | [5]; at 50.0 µM 96.6% | [6]; [7] 83% | [6]; [8] 99% | [6]; at 50.0 µM 96.8%
inactive: [1]; [7] 67% | [2]; [7] 59% | [4]; [7] 50% | [5]; [7] 36%

CC(CN(C)C)C(/C=C/c1ccc(F)cc1)=N\Nc1ccccc1 (configuration not stated)
active: [6]; at 50.0 µM 75.7%
inactive: [1]; [7] -8% | [1]; [8] 51% | [1]; at 50.0 µM 30.1% | [2]; [7] -11% | [2]; [8] 1% | [2]; at 50.0 µM 12.6% | [3]; [7] -15% | [3]; [8] 13% | [3]; at 50.0 µM 42.6% | [4]; [7] 5% | [4]; [8] 46% | [4]; at 50.0 µM 3.65% | [5]; [7] -1% | [5]; [8] 39% | [5]; at 50.0 µM 15.9% | [6]; [7] 0% | [6]; [8] 29%

CCOc1ccc2c(c1)n([O-])c1ccccc1[n+]2=O
active: [1]; [7] 88% | [1]; [8] 98% | [2]; [8] 99% | [2]; at 50.0 µM 97.4% | [3]; [8] 99% | [3]; at 50.0 µM 99.2% | [4]; [8] 98% | [4]; at 50.0 µM 98.1% | [5]; [8] 98% | [5]; at 50.0 µM 98.8% | [6]; [7] 81% | [6]; [8] 98% | [6]; at 50.0 µM 99.1%
inactive: [1]; at 50.0 µM 56% | [2]; [7] 12% | [3]; [7] 55% | [4]; [7] 31% | [5]; [7] 17%

O=C(Nc1ccc(-c2cn3ccccc3n2)cc1)c1cc(Br)ccc1O
inactive: [1]; [7] 4% | [1]; [8] 15% | [1]; at 50.0 µM -21.6% | [2]; [7] 5% | [2]; [8] 7% | [2]; at 50.0 µM -28.6% | [3]; [7] 12% | [3]; [8] 9% | [3]; at 50.0 µM -13.8% | [4]; [7] 33% | [4]; [8] -9% | [4]; at 50.0 µM 39.9% | [5]; [7] 5% | [5]; [8] 6% | [5]; at 50.0 µM -24.4% | [6]; [7] 5% | [6]; [8] 13% | [6]; at 50.0 µM -29.8%

CCCCCCCCN=C(N)c1ccc(C(=O)OCC2CCCCC2)cc1
active: [1]; [7] 98% | [1]; [8] 99% | [1]; at 50.0 µM 99.6% | [2]; [7] 99% | [2]; [8] 100% | [2]; at 50.0 µM 99.7% | [3]; [7] 99% | [3]; [8] 99% | [3]; at 50.0 µM 99.7% | [4]; [7] 98% | [4]; [8] 99% | [4]; at 50.0 µM 99.5% | [5]; [7] 98% | [5]; [8] 100% | [5]; at 50.0 µM 99.6% | [6]; [7] 100% | [6]; [8] 100% | [6]; at 50.0 µM 99.7%
